Records with an inconclusive call do not appear. The source made the active and inactive calls. Calls come from the whole dose curve; as a rule, active = well fitted curve in the direction sought with a large enough effect; inconclusive = small, poorly fitted or top-dose-only effect, or another doubt; inactive = no such curve, though single readings can be large; an effect the other way counts as inactive or inconclusive.
Columns and labels:
[1] = qHTS of pediatric cancer cell lines to identify multiple opportunities for drug repurposing: Primary screen for TC32 cells (AID 1347089); note: nearly all actives have a fitted effect of over 60% in size; for activity change, negative = cytotoxic: % is set by controls: 0 for no effect and ±100 for the full control effect
Method in brief: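 qHTS, TC32, 48 h drug treatment, CellTiter-Glo luminescence as a proxy for metabolically active cells; primary top concentration 46 µM (MIPE 11-pt, NPC 8-pt); confirmatory 11-pt.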

[2] = qHTS of pediatric cancer cell lines to identify multiple opportunities for drug repurposing: Primary screen for DAOY cells (AID 1347090); note: nearly all actives have a fitted effect of over 55% in size;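 for activity change, negative = cytotoxic: series mostly up to about 46 µM; plate controls were DMSO for no effect and bortezomib for full effect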
Method in brief: (§1)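 Eight- or eleven-point concentration series, 48 h treatment at 37 degrees C in growth media; readout CellTiter-Glo luminescence. Potency and efficacy were taken from the concentration-response curves.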

[3] = qHTS of pediatric cancer cell lines to identify multiple opportunities for drug repurposing: Primary screen for SJ-GBM2 cells (AID 1347091);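 for activity change, negative = cytotoxic: plate controls were DMSO neutral control for no effect and bortezomib for full effect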
Method in brief: as §1

[4] = qHTS of pediatric cancer cell lines to identify multiple opportunities for drug repurposing: Primary screen for A673 cells (AID 1347092); note: nearly all actives have a fitted effect of over 45% in size; for activity change, negative = cytotoxic: % is set by controls: 0 for no effect and ±100 for the full control effect
Method in brief: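 Luminescence from CellTiter-Glo, taken after 15 min at room temperature, served as the proxy for metabolically active cells following 48 h treatment. Both potency and efficacy were taken from curves fitted to the titration data.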

[5] = qHTS of pediatric cancer cell lines to identify multiple opportunities for drug repurposing: Primary screen for SK-N-MC cells (AID 1347093);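 for activity change, negative = cytotoxic: series mostly up to about 46 µM; plate controls were DMSO neutral control for no effect and bortezomib for full effect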
Method in brief: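 Metabolically active cells were quantified by ATP-dependent luminescence (CellTiter-Glo, 15 min at room temperature) following 48 h treatment. Cells had been plated at 500-1,000 per well and settled for 5 h beforehand.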

[6] = qHTS of pediatric cancer cell lines to identify multiple opportunities for drug repurposing: Primary screen for NB-EBc1 cells (AID 1347095);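 for activity change, negative = cytotoxic: plate controls were DMSO neutral control for no effect and bortezomib for full effect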
Method in brief: (§2)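 Primary screen of approved and investigational compounds on cells in growth media at 37 degrees C, 5% CO2. MIPE set at 11-point and NPC set at 8-point dilutions; viability scored by ATP-based luminescence at 48 hours.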

[7] = qHTS of pediatric cancer cell lines to identify multiple opportunities for drug repurposing: Primary screen for U-2 OS cells (AID 1347096); note: nearly all actives have a fitted effect of over 50% in size;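 for activity change, negative = cytotoxic: plate controls were DMSO wells for no effect and bortezomib positive control wells for full effect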
Method in brief: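 Cells (500-1,000/well) in growth media were settled 5 h at 37 degrees C, then given compounds for 48 h. Viability was read as CellTiter-Glo luminescence. Primary runs used MIPE at 11 points (0.78 nM-46 µM) and NPC at 8 points (0.59 nM-46 µM); follow-ups used 11 points.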

[8] = qHTS of pediatric cancer cell lines to identify multiple opportunities for drug repurposing: Primary screen for SK-N-SH cells (AID 1347098); note: nearly all actives have a fitted effect of over 65% in size;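 for activity change, negative = cytotoxic: DMSO served as neutral control and bortezomib at 2.3 µM as positive control; % is set by controls: 0 for no effect and ±100 for the full control effect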
Method in brief: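 Cells (500-1,000/well) rested 5 h, then received compounds for 48 h; metabolically active cells were measured by CellTiter-Glo luminescence. Final concentrations spanned up to 46 µM (MIPE, 11-point) or 0.59 nM-46 µM (NPC, 8-point) in primary screens, 11-point in follow-ups.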

[9] = qHTS of pediatric cancer cell lines to identify multiple opportunities for drug repurposing: Primary screen for BT-37 cells (AID 1347094);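 for activity change, negative = cytotoxic: series mostly up to about 57 µM; plate controls were DMSO for no effect and bortezomib for full effect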
Method in brief: as §2

[10] = qHTS of pediatric cancer cell lines to identify multiple opportunities for drug repurposing: Primary screen for Saos-2 cells (AID 1347097); note: nearly all actives have a fitted effect of over 40% in size; for activity change, negative = cytotoxic: % is set by controls: 0 for no effect and ±100 for the full control effect
Method in brief: as §2
Potency is the fitted concentration of half-maximal effect.

NCC1CCC(C(=O)O)CC1 (stereo not drawn)
inactive: Potency [1] | Potency [2] | Potency [3] | Potency [4] | Potency [5] | Potency [6] | Potency [7] | Potency [8]

c1ccc(CNc2nc(N3CCOc4ccccc43)nc3c2CCCC3)cc1
active: Potency [3] 23.5 µM
inactive: Potency [1] | Potency [2] | Potency [4]

CCC[C@@H](NC(=O)[C@@H]1[C@H]2CCC[C@@H]2CN1C(=O)[C@@H](NC(=O)[C@@H](NC(=O)c1cnccn1)C1CCCCC1)C(C)(C)C)C(=O)C(=O)NC1CC1
inactive: Potency [1] | Potency [2] | Potency [4] | Potency [6] | Potency [7]
active: Potency [3] 18.7 µM | Potency [5] 23.5 µM

CC=C1C2C=C(C)CC1(N)c1ccc(=O)[nH]c1C2 (stereo not drawn)
inactive: Potency [1] | Potency [2] | Potency [3] | Potency [4] | Potency [5] | Potency [9] | Potency [10] | Potency [8]

NC(=O)c1noc([C@H](CCCC2CCCCC2)CC(=O)NO)n1
active: Potency [2] 14.8 µM | Potency [3] 18.7 µM | Potency [4] 9.35 µM | Potency [5] 7.43 µM | Potency [9] 21.7 µM | Potency [6] 20.9 µM
inactive: Potency [1] | Potency [7]

COc1nc(C)cnc1NS(=O)(=O)c1cccnc1-c1ccc(-c2nnco2)cc1
inactive: Potency [1] | Potency [2] | Potency [3] | Potency [4] | Potency [5] | Potency [9] | Potency [6] | Potency [10]

CO[C@H]1C=CO[C@@]2(C)Oc3c(C)c(O)c4c(O)c(c(C=NN5CCN(C)CC5)c(O)c4c3C2=O)NC(=O)C(C)=CC=C[C@H](C)[C@H](O)[C@@H](C)[C@@H](O)[C@@H](C)[C@H](OC(C)=O)[C@H]1C
inactive: activity change, negative = cytotoxic [1] 6.56% [at 9.17 µM] | activity change, negative = cytotoxic [2] -7.74% [at 9.22 µM] | activity change, negative = cytotoxic [3] 4.67% [at 9.22 µM] | activity change, negative = cytotoxic [4] 0.264% [at 9.22 µM] | activity change, negative = cytotoxic [5] -4.39% [at 9.22 µM] | activity change, negative = cytotoxic [6] -7.84% [at 9.22 µM] | activity change, negative = cytotoxic [7] -1.44% [at 9.22 µM] | activity change, negative = cytotoxic [8] -10.6% [at 11.4 µM]

CNC1CCC(N(Cc2cccc(-c3ccncc3)c2)C(=O)c2sc3ccccc3c2Cl)CC1 (stereo not drawn)
active: Potency [3] 23.5 µM | Potency [4] 14.8 µM | Potency [5] 23.5 µM | Potency [9] 24.3 µM | Potency [6] 26.4 µM | Potency [10] 26.4 µM | Potency [8] 24.1 µM
inactive: Potency [1] | Potency [2] | Potency [7]

CN1CCC(COc2cnc(-c3cccc(Cn4nc(-c5cccc(C#N)c5)ccc4=O)c3)nc2)CC1
inactive: Potency [1] | Potency [9] | Potency [7] | Potency [10]
active: Potency [2] 23.5 µM | Potency [3] 0.0083 µM | Potency [4] 0.148 µM | Potency [5] 0.148 µM | Potency [8] 24.1 µM

CNC(=O)c1cc(Oc2ccc(NC(=O)Nc3ccc(Cl)c(C(F)(F)F)c3)c(F)c2)ccn1
active: Potency [2] 5.9 µM | Potency [3] 8.33 µM | Potency [4] 18.7 µM | Potency [5] 2.96 µM | Potency [9] 21.7 µM | Potency [6] 5.26 µM | Potency [10] 16.6 µM
inactive: Potency [1]

Cc1ccc(S(=O)(=O)OCC(=O)Nc2ccc(C(=O)O)c(O)c2)cc1
inactive: Potency [1] | Potency [2] | Potency [3] | Potency [9] | Potency [6]
active: Potency [4] 14.8 µM | Potency [5] 9.35 µM

CCC(C)SSc1ncc[nH]1 (stereo not drawn)
active: Potency [2] 18.7 µM | Potency [3] 20.9 µM | Potency [4] 18.7 µM | Potency [5] 3.72 µM | Potency [6] 5.9 µM | Potency [10] 18.7 µM
inactive: Potency [1]

CCNC(=O)c1noc(-c2cc(C(C)C)c(O)cc2O)c1-c1ccc(CN2CCOCC2)cc1
active: Potency [1] 0.165 µM | Potency [2] 0.235 µM | Potency [3] 0.332 µM | Potency [4] 0.148 µM | Potency [5] 0.0526 µM | Potency [6] 0.296 µM | Potency [8] 0.152 µM

O=C(Nc1cccc2c(=O)cc(-c3nn[nH]n3)oc12)c1ccc(OCCCCc2ccccc2)cc1
inactive: Potency [1] | Potency [2]

CC(=O)O[C@]1(C(C)=O)CC[C@H]2[C@@H]3C=C(Cl)C4=CC(=O)[C@@H]5C[C@H]5[C@]4(C)[C@@H]3CC[C@@]21C
inactive: Potency [1]
active: Potency [2] 18.7 µM | Potency [3] 9.35 µM | Potency [4] 0.469 µM | Potency [5] 7.43 µM | Potency [6] 16.6 µM | Potency [8] 12.1 µM

O=C(O)Cc1cccc(OCCCN(Cc2cccc(C(F)(F)F)c2Cl)CC(c2ccccc2)c2ccccc2)c1
inactive: Potency [1]
active: Potency [2] 14.8 µM | Potency [3] 23.5 µM | Potency [4] 23.5 µM | Potency [5] 6.62 µM | Potency [9] 27.3 µM | Potency [6] 23.5 µM | Potency [8] 19.2 µM

CN[C@H]1[C@@H](O[C@@H]2[C@H](O[C@@H]3[C@@H](O)[C@@H](O)[C@@H](N=C(N)N)[C@@H](O)[C@@H]3N=C(N)N)O[C@H](C)[C@@]2(O)C=O)O[C@@H](CO)[C@@H](O)[C@H]1O
inactive: activity change, negative = cytotoxic [1] 6.69% [at 9.17 µM] | activity change, negative = cytotoxic [2] 1.78% [at 9.22 µM] | activity change, negative = cytotoxic [3] 13.3% [at 9.22 µM] | activity change, negative = cytotoxic [4] -1.15% [at 9.22 µM] | activity change, negative = cytotoxic [5] -4.87% [at 9.22 µM] | activity change, negative = cytotoxic [6] 7.3% [at 9.22 µM] | activity change, negative = cytotoxic [7] 13% [at 9.22 µM] | activity change, negative = cytotoxic [8] 18.9% [at 11.4 µM]

COc1ccc(-c2oc3c(CC=C(C)C)c(O)cc(O)c3c(=O)c2O)cc1
inactive: Potency [1] | Potency [9] | Potency [7]
active: Potency [2] 23.5 µM | Potency [3] 18.7 µM | Potency [4] 18.7 µM | Potency [5] 9.35 µM | Potency [6] 18.7 µM

O=C(O)C1=CC(O)C(O)[C@H](O)C1 (stereo partly drawn)
inactive: Potency [1] | Potency [2] | Potency [3] | Potency [4] | Potency [5] | Potency [6] | Potency [7] | Potency [10] | Potency [8]

CC(C)c1c(C(=O)Nc2ccccc2)c(-c2ccccc2)c(-c2ccc(F)cc2)n1CC[C@H](O)C[C@@H](O)CC(=O)O
inactive: Potency [1]
active: Potency [2] 11.8 µM | Potency [3] 16.6 µM | Potency [4] 18.7 µM | Potency [5] 23.5 µM | Potency [7] 18.7 µM | Potency [10] 6.62 µM

Nc1ccc(-c2ccc3ncc4ccc(=O)n(-c5cccc(C(F)(F)F)c5)c4c3c2)cn1
active: Potency [1] 0.0104 µM | Potency [2] 0.0074 µM | Potency [3] 0.003 µM | Potency [4] 0.003 µM | Potency [5] 0.0001 µM | Potency [9] 0.0109 µM | Potency [7] 1.48 µM | Potency [10] 0.148 µM

CC1C(=O)OC2C(O)C34C5CC(C(C)(C)C)C36C(OC(=O)C6O)OC4(C(=O)O5)C12O (stereo not drawn)
inactive: Potency [1] | Potency [2] | Potency [3] | Potency [7] | Potency [10]
active: Potency [4] 18.7 µM | Potency [5] 29.6 µM | Potency [6] 14.8 µM

Cc1cnc(-c2cc(N3CCN(C(=O)CCS(C)(=O)=O)CC3)ncc2Cl)c(C)c1
inactive: Potency [1] | Potency [2] | Potency [3] | Potency [7] | Potency [10]
active: Potency [4] 4.69 µM | Potency [5] 16.6 µM

COc1cc(Nc2nc3ccccc3nc2NS(=O)(=O)c2ccc(NC(=O)c3ccc(C)c(OC)c3)cc2)cc(OC)c1
active: Potency [2] 23.5 µM | Potency [3] 23.5 µM | Potency [4] 23.5 µM | Potency [5] 26.4 µM | Potency [6] 26.4 µM | Potency [8] 24.1 µM
inactive: Potency [1]

CON(C)C(=O)N1N=C(c2cc(F)ccc2F)S[C@]1(CCCN)c1ccccc1
inactive: Potency [7]
active: Potency [1] 0.0047 µM | Potency [2] 0.0015 µM | Potency [3] 0.001 µM | Potency [4] 0.001 µM | Potency [5] 0.001 µM | Potency [10] 0.001 µM

COc1cccc(OC)c1-c1cc(C(=O)NC2(C(=O)O)C3CC4CC(C3)CC2C4)nn1-c1ccnc2cc(Cl)ccc12 (stereo not drawn)
inactive: Potency [1] | Potency [2] | Potency [4] | Potency [9] | Potency [7]
active: Potency [3] 26.4 µM | Potency [5] 18.7 µM

NS(=O)(=O)c1cc(Cl)c(Cl)c(S(N)(=O)=O)c1
inactive: Potency [1] | Potency [2] | Potency [3] | Potency [4] | Potency [5] | Potency [9] | Potency [6] | Potency [7] | Potency [10] | Potency [8]

CN(C)CCN(Cc1ccc(Cl)cc1)c1ccccn1
inactive: Potency [1] | Potency [3] | Potency [9] | Potency [7] | Potency [10]
active: Potency [2] 29.6 µM | Potency [4] 18.7 µM | Potency [5] 10.5 µM

CN[C@@H]1[C@@H](O)[C@@H](O[C@@H]2[C@@H](O)[C@H](O[C@H]3O[C@H](CN)[C@@H](O)[C@H](O)[C@@H]3O)[C@@H](N)C[C@@H]2NC(=O)[C@@H](O)CN)OC[C@]1(C)O
inactive: Potency [1] | Potency [2] | Potency [3] | Potency [4] | Potency [5] | Potency [6] | Potency [7] | Potency [10]

CC(=O)OCC(=O)[C@@]1(O)CC[C@H]2[C@@H]3CCC4=CC(=O)C=C[C@]4(C)[C@@H]3[C@@H](O)C[C@@]21C
inactive: Potency [1] | Potency [2] | Potency [3] | Potency [4] | Potency [5] | Potency [9] | Potency [7] | Potency [8]

Nc1nc(Cl)nc2c1ncn2[C@@H]1O[C@H](CO)[C@@H](O)[C@H]1F
active: Potency [1] 0.0234 µM | Potency [2] 0.0372 µM | Potency [3] 0.001 µM | Potency [4] 0.0296 µM | Potency [5] 0.001 µM | Potency [6] 0.001 µM
inactive: Potency [7]

CNC1[C@H](O)C(O[C@@H]2C(O)C(O[C@H]3O[C@H]([C@@H](C)NC)CC[C@H]3N)[C@@H](N)C[C@H]2N)OC[C@]1(C)O (stereo partly drawn)
inactive: Potency [1] | Potency [2] | Potency [3] | Potency [4] | Potency [5] | Potency [9] | Potency [6] | Potency [7] | Potency [10] | Potency [8]
